From PubChem BioAssay
MCF10A rereplic = induces DNA re-replication in MCF 10a normal breast cells; MCF 10A DNA re-replication, Hoechst nuclear intensity, 48 h; Potency, µM (top dose mostly 46.1 µM), for the others: top-dose activity, positive = re-replication, actives largely listed as activators; hit rate 2.9% among 350,000; AID 624296; also: % of control where 0% means no effect; nearly all actives have a fitted effect of over 50% in size
HT1080 IDH1KD tx = kills HT-1080 cells with IDH1 knockdown; HT-1080 IDH1 knockdown viability, ATP luminescence, 48 h; Potency, µM (doses to about 46.1 µM), without a hit: top-dose activity, negative = toxicity, usual class: cytotoxic; hit rate 2% among 360,000; AID 686971;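 also: 0% = DMSO wells and -100% = cell-free medium wells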
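Using the IDH1-knockdown HT-1080 line run in the same batch and compound series as the NT line, viability after 48 h at 37 °C was determined by CellTiter-Glo luminescence and expressed as % activity.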
SW480 rereplic = inducers of DNA re-replication in SW480 colon cancer cells; SW480 DNA re-replication, Hoechst DNA content imaging, 48 h; Potency, µM (top dose mostly 46.1 µM), without a hit: at the highest dose re-replication activation, hits mostly activators; hit rate 1.8% among 340,000; also: % of control where 0% means no effect; nearly all actives have a fitted effect of over 55% in size
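Hoechst fluorescence of nuclei (405 nm excitation, 500-530 nm emission) measured by plate-scanning imager after 48 hr compound exposure at 37 C; re-replication scored as increased number of nuclei with elevated intensity.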
KB-V1 MDR tox = kills drug-selected multidrug resistant KB-V1 cells; KB-V1 MDR cells viability, CellTiter-Glo, 72 h; Potency, µM (series often up to 46.1 µM), actives largely listed as cytotoxic; hit rate 3.4% among 400,000; also: % is scaled to controls: 0 for no effect and ±100 for the full control effect; nearly all actives have a fitted effect of over 60% in size
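Potencies derive from concentration-effect curves fitted to normalized luminescence (CellTiter-Glo) of KB-V1 cells treated for 72 h at 37 degrees C in phenol-red-free DMEM containing 10% FBS.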
KB-3-1 cytotox = KB-3-1 parental cell cytotoxicity. Potency, µM (top dose mostly 46.1 µM), hits mostly cytotoxic. KB-3-1 viability, CellTiter-Glo ATP luminescence, 72 h. hit rate 1.4% among 400,000. AID 1347075; also: % is scaled to controls: 0 for no effect and ±100 for the full control effect; nearly all actives have a fitted effect of over 60% in size
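Luminescent ATP read-out (CellTiter-Glo) measures survival of drug-naive KB-3-1 cells after 72 h compound exposure at 37 °C. Titration series was screened from lowest to highest concentration, with DMSO vehicle plates as background controls.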
HT1080-NT tox = kills 2HG-producing HT-1080-NT fibrosarcoma cells | hit rate 1.6% among 360,000 | Potency, µM (top dose mostly 46.1 µM), for inactives: at the top dose activity, negative = less viability, hits mostly cytotoxic | AID 686970 | HT-1080-NT fibrosarcoma viability, CellTiter-Glo ATP luminescence, 48 h;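 also: NT is the 2HG producing partner of a matched IDH1 knockdown line; 0% = DMSO-treated cells and -100% = media-only wells without cells; nearly all actives have a fitted effect of over 55% in size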
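Read-out is CellTiter-Glo luminescence after 10 minutes at room temperature, following 48 hours' compound treatment of HT-1080-NT cells (750 cells/well, RPMI, 5% FBS, 37 degrees C).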
* hit, by the source's call; ! = not confirmed by another sample. Rows were chosen to be rich in hits. Some 7.9% of all compounds tested hit in one or more screens of this group. Calls follow the shape of the dose curve; as a rule, active = well fitted curve in the direction sought with a large enough effect; inconclusive = small, poorly fitted or top-dose-only effect, or another doubt; inactive = no such curve, though single readings can be large; an effect the other way counts as inactive or inconclusive. Potency is read from the fitted curve at half-maximal effect.

Results for COc1ccc(NC(=O)Cn2c(=O)n(-c3ccc(C)cc3)c(=O)c3c2cnn3C)cc1 ?
KB-V1 MDR tox: inactive; KB-3-1 cytotox: inactive

What do the screens show for `CCN(CC)S(=O)(=O)c1ccc(N2CC(C(=O)Nc3cccc(C(=O)NC4CC4)c3)CC2=O)cc1` (stereo unspecified)?
MCF10A rereplic: 3%; HT1080 IDH1KD tx: -2%; SW480 rereplic: -13%; KB-V1 MDR tox: inactive; KB-3-1 cytotox: inactive; HT1080-NT tox: -3%

Results for COc1ccc2nc(SCC(=O)NC3CCCCC3C)[nH]c2c1 (stereo unspecified) ?
MCF10A rereplic: 16%; HT1080 IDH1KD tx: inconclusive; SW480 rereplic: inconclusive; KB-V1 MDR tox: inconclusive; KB-3-1 cytotox: inconclusive; HT1080-NT tox: inconclusive

Results for COc1ccc(-c2csc(NC(C)=O)n2)cc1OC ?
MCF10A rereplic: 0%; HT1080 IDH1KD tx: -3%; SW480 rereplic: -19%; KB-V1 MDR tox: inactive; KB-3-1 cytotox: inactive; HT1080-NT tox: 1%

Results for CNC(=S)NNC(=O)c1oc2nc(-c3ccccc3)cc(C)c2c1N ?
MCF10A rereplic: 2.6µM*; HT1080 IDH1KD tx: -28%; SW480 rereplic: 6.5µM*; KB-V1 MDR tox: inactive; KB-3-1 cytotox: inactive; HT1080-NT tox: -23%

What do the screens show for `C=CCNC(=S)N/N=C/c1ccc(C)cc1C`?
MCF10A rereplic: inconclusive; HT1080 IDH1KD tx: 16µM*; SW480 rereplic: 0%; KB-V1 MDR tox: inconclusive; KB-3-1 cytotox: inconclusive; HT1080-NT tox: 23µM*

What do the screens show for `CC(C)(CC(=O)N1CCN(c2ccc(Cl)cc2)CC1)CC1=NS(=O)(=O)c2ccccc2N1`?
MCF10A rereplic: 0%; HT1080 IDH1KD tx: -28%; SW480 rereplic: 2%; KB-V1 MDR tox: 4.1µM*; KB-3-1 cytotox: 15µM*; HT1080-NT tox: inconclusive

What do the screens show for `C/C(CC1CC2=C(CC1(C)C)C(C)(C)CCC2)=N\NC(N)=S` (stereo unspecified)?
MCF10A rereplic: -3%; HT1080 IDH1KD tx: 5.6µM*; SW480 rereplic: inconclusive; KB-V1 MDR tox: inconclusive; KB-3-1 cytotox: inactive; HT1080-NT tox: inconclusive

What do the screens show for `CC(C)Cc1ccc([C@@H](C)C(=O)NS(C)(=O)=O)cc1`?
MCF10A rereplic: -1%; SW480 rereplic: -2%

Results for Cc1ccc(N2C(=O)CSC23C(=O)N(CC(=O)NCc2ccccc2)c2ccccc23)cc1 (stereo unspecified) ?
KB-V1 MDR tox: inactive; KB-3-1 cytotox: inactive

How did C=CCN=c1scc(-c2ccccc2)n1/N=C/c1ccccn1 do in these assays?
MCF10A rereplic: inconclusive; HT1080 IDH1KD tx: 18µM*; SW480 rereplic: inconclusive; KB-V1 MDR tox: 7.3µM*!; KB-3-1 cytotox: 1.5µM*!; HT1080-NT tox: 18µM*

How did CCc1ccc(-c2cc(C(F)(F)F)n3nc(C(=O)Nc4cnn(Cc5ccc(C)cc5)c4)cc3n2)s1 do in these assays?
MCF10A rereplic: inconclusive; HT1080 IDH1KD tx: 3.2µM*; SW480 rereplic: 16%; KB-V1 MDR tox: 3.7µM*; KB-3-1 cytotox: inactive; HT1080-NT tox: inconclusive

How did NC(=O)c1csc(CCNC(=O)c2ccccc2)n1 do in these assays?
HT1080 IDH1KD tx: 4%; KB-V1 MDR tox: inactive; KB-3-1 cytotox: inactive; HT1080-NT tox: 7%

Results for COc1ccccc1N/C(N)=N/c1nc(C)cc(C)n1 ?
MCF10A rereplic: inconclusive; HT1080 IDH1KD tx: -3%; SW480 rereplic: -21%; KB-V1 MDR tox: inactive; KB-3-1 cytotox: inactive; HT1080-NT tox: -12%

Results for CC(C)(C)OC(=O)N1CC=C2C(C#N)=C(N)C(C#N)(C#N)[C@H](c3cccnc3)[C@H]2C1 ?
MCF10A rereplic: 2%; HT1080 IDH1KD tx: 0%; SW480 rereplic: -2%; KB-V1 MDR tox: inconclusive; KB-3-1 cytotox: inconclusive; HT1080-NT tox: 6%

Results for CCN1CCN(c2ccc(S(=O)(=O)N3CCCCC3)cc2NC(=O)c2ccc(F)cc2)CC1 ?
MCF10A rereplic: 7.3µM*; HT1080 IDH1KD tx: -25%; SW480 rereplic: inconclusive; KB-V1 MDR tox: inactive; KB-3-1 cytotox: inactive; HT1080-NT tox: -4%

What do the screens show for `ClCCn1cnc2c(SCc3ccccc3)ncnc21`?
MCF10A rereplic: 16%; HT1080 IDH1KD tx: inconclusive; SW480 rereplic: inconclusive; KB-V1 MDR tox: 6.5µM*; KB-3-1 cytotox: 4.1µM*; HT1080-NT tox: 1%

Results for O=S(=O)(c1ccccc1)N1CCC(O)(CSc2ccc(Cl)cc2)CC1 ?
MCF10A rereplic: inconclusive; HT1080 IDH1KD tx: -15%; SW480 rereplic: 4%; KB-V1 MDR tox: 23µM*; KB-3-1 cytotox: inconclusive; HT1080-NT tox: inconclusive

What do the screens show for `COc1ccc(N2CCN(C(=O)CC34CC5CC(CC(C5)C3)C4)CC2)c([N+](=O)[O-])c1`?
MCF10A rereplic: inconclusive; HT1080 IDH1KD tx: 9%; SW480 rereplic: 4%; KB-V1 MDR tox: 18µM*; KB-3-1 cytotox: inconclusive; HT1080-NT tox: 10%

What do the screens show for `O=C1Nc2ccc(S(=O)(=O)N3CCCCCC3)c3cccc1c23`?
MCF10A rereplic: 21µM*; HT1080 IDH1KD tx: -9%; SW480 rereplic: 0%; KB-V1 MDR tox: inactive; KB-3-1 cytotox: inactive; HT1080-NT tox: -1%

How did COc1ccc(S(=O)(=O)N2CCCCC2c2cc(C(=O)Nc3ccc(OC)cc3C)no2)cc1 (stereo unspecified) do in these assays?
HT1080 IDH1KD tx: 1%; KB-V1 MDR tox: inactive; KB-3-1 cytotox: 18µM*; HT1080-NT tox: -2%

What do the screens show for `CCOC(=O)c1c(-c2ccccc2)oc2ccc(OCC)cc12`?
MCF10A rereplic: inconclusive; HT1080 IDH1KD tx: 4%; SW480 rereplic: 231%; KB-V1 MDR tox: inconclusive; KB-3-1 cytotox: inactive; HT1080-NT tox: 0%

How did O=C(Nc1ccc(O)cc1)c1ccc(NC(=O)c2cccs2)cc1 do in these assays?
MCF10A rereplic: 18µM*; HT1080 IDH1KD tx: 23µM*; SW480 rereplic: -10%; KB-V1 MDR tox: inactive; KB-3-1 cytotox: 18µM*; HT1080-NT tox: 9.2µM*

Results for COc1ccc(-c2nnc(SCC(=O)Nc3cccc(F)c3)s2)cc1 ?
KB-V1 MDR tox: inactive; KB-3-1 cytotox: inactive

What do the screens show for `Cc1ccccc1C(=O)NC(CC(C)C)C(=O)NCC(C)(C)N1CCOCC1` (stereo unspecified)?
MCF10A rereplic: -1%; HT1080 IDH1KD tx: -11%; SW480 rereplic: -6%; KB-V1 MDR tox: 23µM*; KB-3-1 cytotox: inactive; HT1080-NT tox: 4%
